Compound activity as filed in PubChem.
This is a sample that favours compounds with a hit; in the whole collection about 5.9% have one here.
KB-3-1 tox: qHTS assay for MDR1-selective chemotherapeutics: Primary screen using the parental adenocarcinoma cell KB-3-1 | 400,000 tested, 1.4% active | AID 1347075, 2019 | KB-3-1 viability, CellTiter-Glo ATP luminescence, 72 h | Potency, µM (series often up to 46.1 µM), usual class: cytotoxic; also: % is scaled to controls: 0 for no effect and ±100 for the full control effect; nearly all actives have a fitted effect of over 60% in size
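Cytotoxicity in the drug-sensitive parental line KB-3-1 was scored as loss of CellTiter-Glo luminescence following 72 h incubation with compound. Values come from curve fitting of normalized concentration-response data.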
HepG2 tox: qHTS for Inhibitors of TGF-b: Cytotox Counterscreen | HepG2 CAGA-GFP viability, ATP luminescence, 18 h | Potency, µM (top dose mostly 46.1 µM), without a hit: at the top dose activity change, negative = cytotoxicity, most hits filed as cytotoxic | 410,000 tested, 0.76% active
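HepG2 CAGA-GFP cells (1000/well, DMEM with 1% FBS) received compound, then TGF-beta at 500 pg/mL final, and were incubated 18 hours at 37 degrees C. Viability was read by CellTiter-Glo luminescence. Media-only wells were set as complete cell-killing and DMSO as no toxicity.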
KB-V1 MDR tox: qHTS assay for MDR1-selective chemotherapeutics: Primary screen using the drug-selected MDR subline cells KB-V1. KB-V1 MDR cells viability, CellTiter-Glo, 72 h. Potency, µM (highest dose often 46.1 µM), most hits filed as cytotoxic. AID 1347076, 2019. 400,000 tested, 3.4% active; also: % is scaled to controls: 0 for no effect and ±100 for the full control effect; nearly all actives have a fitted effect of over 60% in size
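Following 72 h at 37 degrees C with compound, KB-V1 cell viability was read by CellTiter-Glo luminescence, medium being phenol-red-free DMEM plus 10% FBS; concentration-response parameters came from normalized, curve-fitted qHTS data.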
ATXN viability: Viability Counterscreen for Primary qHTS for Inhibitors of ATXN expression; Potency, µM (titrated, usually from 56.7 µM), most hits filed as cytotoxic; S2 cells (HEK-293 line with an ATXN2-luciferase reporter) viability, CellTiter-Fluor protease fluorescence, 24 h; 400,000 tested, 0.49% active; also: nearly all actives have a fitted effect of over 40% in size
ATXN2 expr inh: Primary qHTS for Inhibitors of ATXN expression; Potency, µM (doses to about 57 µM), for inactives: at the top dose activity change, negative = inhibition, hits mostly inhibitors; 360,000 tested, 0.72% active; AID 1745845, 2022; HEK-293 ATXN2-luciferase reporter, luminescence, 24 h; also: % is scaled to controls: 0 for no effect and ±100 for the full control effect; nearly all actives have a fitted effect of over 55% in size
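ATXN2-luciferase reporter cells (luciferase flanked by upstream and downstream ATXN2 gene portions) were treated 24 h at 37 °C with compounds at up to 57 uM. SteadyGlo luminescence gave expression; GF-AFC fluorescence gave viability.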
TGFb inhibitor: qHTS for Inhibitors of TGF-b; HepG2 CAGA-GFP TGF-b/SMAD3 reporter, GFP fluorescence, 18 h; TGF-beta stimulated, 500 pg/mL final; Potency, µM (titrated, usually from 46.1 µM), inactives show at the highest dose activity, negative = inhibition, hits mostly inhibitors; 410,000 tested, 1.2% active; AID 588855, 2011; also: % is scaled to controls: 0 for no effect and ±100 for the full control effect; nearly all actives have a fitted effect of over 65% in size
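Inhibition was scored as loss of TGF-beta-induced (500 pg/mL final, 18 hours, 37 degrees C) GFP in HEPG2 cells carrying a CAGA-GFP reporter, in DMEM with 1% FBS. Well GFP was summed per cell; Activity was normalised to unstimulated and stimulated DMSO wells, then concentration-response fitting.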
Numbers without * were called inactive; i = inactive; ? = inconclusive; / = no result shown; [ ] = dose if it differs, or a comment. Calls follow the shape of the dose curve; as a rule, active = well fitted curve in the direction sought with a large enough effect; inconclusive = small, poorly fitted or top-dose-only effect, or another doubt; inactive = no such curve, though single readings can be large; an effect the other way counts as inactive or inconclusive. Potency is read from the fitted curve at half-maximal effect.

SMILES	KB-3-1 tox	HepG2 tox	KB-V1 MDR tox	ATXN viability	ATXN2 expr inh	TGFb inhibitor
c1ccc(N2CCN(c3nc(NCc4ccco4)c4ccccc4n3)CC2)cc1	?	-59.9%	11.6µM*	?	?	?
Cc1ccc2c(c1)/C(=C/c1ccc(F)cc1)C(=O)N2	i	10µM*	i	?	/	?
Cc1ccc2[nH]c3c(c2c1)CN(C(=O)CN1CCN(c2cccc(C)c2C)CC1)CC3	?	-37.3%	20.6µM*	i	?	?
COc1cccc(CN2C(=O)NC(C)(C3CCN(Cc4cnn(C)c4C)CC3)C2=O)c1OC (stereo not given)	/	/	/	i	/	/
C#CCOc1c(Br)cc(C2C(C(=O)OC)=C(C)NC3=C2C(=O)c2ccccc23)cc1OCC (stereo not given)	4.61µM*	-0.1%	?	?	1.8%	-20.2%
Cc1ccc(NC(=O)CCc2c(C)nc3c(-c4ccccc4)c(C)nn3c2C)c(C)c1	i	-2.2%	i	i	3.6%	?
Cc1ccccc1-n1cc(C(=O)c2cc(Cl)ccc2O)cc(C#N)c1=O	?	-16.8%	14.6µM*	i	-7.4%	?
CCOc1ccc(N=Cc2c(C)[nH]n(-c3nc4ccccc4[nH]3)c2=O)cc1	?	2.51µM*	?	i	-36.1%	-21.9%
COc1cccc(CN2C(=O)NC(C)(C3CCN(Cc4cc(F)cc(F)c4)CC3)C2=O)c1OC (stereo not given)	/	/	/	i	/	/
COc1ccccc1C1=Nn2c(nc3sc(C(=O)Nc4ccccc4Cl)c(C)c3c2=O)SC1	/	-29.9%	/	/	/	0.1%
CCOC(=O)c1ccccc1Nc1cn(C(C)=O)c2ccccc12	5.8µM*	-21.5%	i	i	-6.0%	-15.5%
CC(=O)NCCNC(=O)C1Cc2c(-c3cccc(NC(C)=O)c3)ccnc2O1 (stereo not given)	i	5.1%	i	i	13.5%	18.9%
Cn1nc(C(C)(C)C)cc1C(=O)N1CCCCC1c1cc(C(=O)NCc2ccc(F)cc2)no1 (stereo not given)	?	-10.0%	4.11µM*	i	-21.9%	?
COc1cc(OC)c(OC)cc1/C=C/c1cc[n+](C)c2ccccc12	14.6µM*	-0.5%	i	/	/	-4.6%
Cc1noc(-c2ccccc2)c1NC(=O)Nc1ccc2nc([C@H]3C[C@H](O)[C@@H](CO)O3)[nH]c2c1	i	4.1%	i	i	8.3%	-16.2%
COCO[C@H]([C@@H](C)C=C(Br)Br)[C@@H](C)COCc1ccc(OC)cc1	/	-6.8%	/	/	/	?
COC(=O)c1ccc2nc(NC(=O)CSCC(=O)OCC(=O)c3ccccc3)sc2c1	i	1.1%	i	i	47.3%	5.1%
CN(Cc1ccccc1)C(=O)C1CCC(CNS(=O)(=O)c2cccc3cccnc23)CC1 (stereo not given)	i	-51.1%	9.2µM*	?	/	?
S=C(NCc1ccccc1)C(=S)NCc1ccccc1	i	-11.2%	i	?	13.6%	-5.1%
Cc1cc(OC(C)C(=O)Nc2cccc(-c3nc4ccccc4o3)c2)cc(C)c1Cl (stereo not given)	i	-7.1%	?	i	7.0%	-5.1%
Nc1ccc(-c2nc3c(Cl)cc(N)cc3[nH]2)cc1	i	-8.5%	i	i	10µM*	-11.9%
O=C(CCOCCOCCOCCOCCC(=O)Nc1c(I)cc(I)c(C(=O)O)c1I)Nc1c(I)cc(I)c(C(=O)O)c1I	/	/	/	i	6.4%	/
CC(C)c1ccc(NC(=O)CCS(=O)(=O)c2ccc(Br)s2)cc1	i	-42.2%	i	i	-12.6%	?
COCCOC(=O)c1c(C)oc2ccc(NS(=O)(=O)c3ccc(C)cc3)cc12	i	-34.5%	8.2µM*	i	/	?
CN(C)c1ccc(/C=C/c2cc(/C=C/c3ccc(N(C)C)cc3)c3ccccc3n2)cc1	i	-5.6%	i	/	/	27.1%
SMILES	KB-3-1 tox	HepG2 tox	KB-V1 MDR tox	ATXN viability	ATXN2 expr inh	TGFb inhibitor
CCN1C(=O)c2cccc3c(S(=O)(=O)Nc4ccncc4)ccc1c23	i	-18.3%	i	i	3.3%	1.9%
COc1ccc(Cl)cc1NC(=O)CCS(=O)(=O)c1cccc2nonc12	i	-30.3%	i	/	-12.3%	0.0%
Cc1csc(CN(C)C(=O)c2sc3ncnc(NCC4CCCO4)c3c2C)n1 (stereo not given)	/	/	/	i	/	/
Cc1cc(F)ccc1S(=O)(=O)Nc1ccc2c(c1)CCCN2C(=O)c1cccs1	i	-37.7%	?	/	?	15.8µM*
COCC(=O)Nc1cc(C(=O)N2CCCC2c2nccs2)c2c(c1)nc(-c1ccncc1)n2C (stereo not given)	/	/	/	i	/	/
COC(=O)[C@@]1(Cc2ccc(F)cc2)[C@H]2c3cc(C(=O)N4CCCC4)n(C)c3C[C@H]2CN1C(=O)c1ccccc1	i	/	?	i	-24.2%	/
CCOC(=O)c1c(C)sc2c1N(C(=O)CN(CC)CC)c1cc(Cl)ccc1S2	?	-14.2%	i	?	31.6µM*	?
Cc1onc(-c2cccc(Cl)c2Cl)c1C(=O)O/N=C(\N)c1ccc([N+](=O)[O-])o1	i	-25.1%	i	i	-33.3%	?
Cc1ccc(SCc2cc(=O)[nH]c(/N=C(\N)Nc3cccc4ccccc34)n2)cc1	i	-5.2%	i	i	5.1%	-2.3%
O=S1(=O)N=C(Oc2ccccc2F)c2ccccc21	i	/	i	/	/	/
CC(=O)Nc1cc(-c2cccc(C(=O)N(C)C)c2)cn2c(-c3ccc(C(C)=O)cc3)cnc12	i	-0.7%	i	i	-9.7%	5.8%
Nc1cccc(S(=O)(=O)N2CCOCC2)c1	?	-3.0%	i	/	/	-4.7%
O=C(NCC(c1ccco1)N1CCCC1)c1cc2cc(Cl)ccc2o1 (stereo not given)	i	-35.0%	9.2µM*	i	9.6%	-1.2%
Cc1ccc(-n2[nH]c(C)c(C=NC34CN5CN(CN(C5)C3)C4)c2=O)cc1C	?	10µM*	?	i	0.8%	8.5%
COc1cccc(NC(=O)c2oc3ccccc3c2NC(=O)c2ccc(C(F)(F)F)cc2)c1	i	-0.1%	i	i	-3.3%	23.6%
O=[N+]([O-])c1c(NCCCO)cc(Sc2ccc(Cl)cc2)c2nonc12	?	-21.9%	i	31.6µM*	?	5.2%
CC(C)Cn1c(-c2csc3ccccc23)n[nH]c1=S	i	-2.7%	16.4µM*	i	-4.7%	-20.7%
COc1ccc(NC(=O)c2cc(C(C)=O)n3ccccc23)cc1	i	-29.1%	i	/	/	-1.0%
CC(=O)Nc1ccc(S(=O)(=O)NCCSCc2c(Cl)cccc2Cl)cc1	9.2µM*	-15.0%	5.8µM*	?	-14.5%	5.5%
